The source made the active and inactive calls. Calls follow the shape of the dose curve; as a rule, active = well fitted curve in the direction sought with a large enough effect; inconclusive = small, poorly fitted or top-dose-only effect, or effect the other way, or another doubt; inactive = no such curve, though single readings can be large or run the other way.

Beta-2 adrenergic receptor (Homo sapiens), sequence (P07550 whole entry, looked up): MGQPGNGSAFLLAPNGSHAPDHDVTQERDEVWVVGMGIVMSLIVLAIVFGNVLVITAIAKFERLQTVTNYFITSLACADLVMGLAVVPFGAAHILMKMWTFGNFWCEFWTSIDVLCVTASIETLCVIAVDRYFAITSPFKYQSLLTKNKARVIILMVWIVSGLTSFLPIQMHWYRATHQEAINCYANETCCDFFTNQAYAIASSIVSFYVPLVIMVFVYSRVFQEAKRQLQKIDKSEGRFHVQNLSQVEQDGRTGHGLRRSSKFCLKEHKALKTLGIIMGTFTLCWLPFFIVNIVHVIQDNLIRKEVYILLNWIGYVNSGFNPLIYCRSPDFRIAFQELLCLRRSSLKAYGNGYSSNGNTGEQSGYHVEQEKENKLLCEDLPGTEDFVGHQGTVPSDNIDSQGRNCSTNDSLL

This test concerns the target Beta-2 adrenergic receptor (Homo sapiens) (UniProt P07550). Put plainly: qHTS validation assay of beta-arrestin-biased ligands of beta2-adrenergic receptor (AID 485366). Particulars: cell-based beta-arrestin recruitment to ADRB2, qHTS; series mostly up to 46.1 µM. The source says: NIH Molecular Libraries Probe Production Network [MLPCN]
NIH Chemical Genomics Center [NCGC]
PI: Bryan Roth and Bob Lefkowitz
The concept of biased agonism is an emerging concept of molecular pharmacology which proposes that seven transmembrane receptors (7TMRs) or G protein-coupled receptors (GPCRs), exist in multiple signaling conformations and complexes and that ligands (either agonists or antagonists) can induce signaling biased responses for distinct signal transduction cascades.
Furthermore, accumulating evidence over the last decade has drawn attention to a novel function of beta-arrestins as signal transducers that scaffold various signaling molecules upon activation of 7TMRs. […] This beta-arrestin-biased signaling presumably leads to distinct physiological outcomes from those by G protein activation.
Additionally, the active receptor conformations which […] on this beta-arrestin signaling are likely different from those activating G protein signaling
The goal of this screening project will be to discover and optimize novel beta-arrestin-biased ligands for beta2-AR signaling. A luminescent cell-based assay for beta2-AR-mediated agonism, known as the Tango assay, has been validated in which ligand binding of a recombinant beta2-AR and subsequent recruitment of a recombinant beta-arrestin lead to the release of the transcriptional activator tTA, which upregulates transcription of a tTA-responsive luciferase gene. […] Compounds were screened as a concentration-titration series that ranged from 46 microM to 0.6 nM.
NCGC Assay Protocol Summary:
Tango cells were dispensed into white, solid, tissue-culture-treated 1536-well plates at 1500 cells/well in DMEM, containing 1% fetal bovine serum (FBS). Then, 23 nL of compounds or DMSO were delivered to each well using a pin tool. Plates were incubated at 37 degrees C, 5% CO2 for 18 hr. Then 2.5 uL luminescent substrate mix (in-house prepared: 150 mM Tris-Cl, pH 7.6, 3 mM MgCl2, 1% Triton X-100, 5 mM DTT, 0.5 mM CoA, 0.15 mM ATP, 0.44 mM D-luciferin, final concentrations) was added to each well. Plates were then incubated for 15 minutes at room temperature, and subsequently measured on a ViewLux plate reader for luminescent signal using a clear filter with a 10 second exposure and 2x binning. The %Activity was determined from the corrected luminescence values.
Concentration-response curves were fitted to the signals arising from the resulting luminescence. The concentration-effect curves were then classified based on curve quality (r2), response magnitude and degree of measured activity, and compounds were subsequently categorized based on their curve class.
Keywords: biased agonism, beta2-AR, beta-arrestin, GPCR, 7TMR, Tango, luminescence, MLSMR, MLPCN, NIH Roadmap, qHTS, NCGC
(In general: qHTS replaces the single test concentration by a dilution series.)
On to `Nc1ncnc2c1nc(Sc1ccc(Cl)cc1)n2[C@H]1OC2COP(=O)(O)O[C@@H]2C1O` (stereo not given in full), for which the call was inactive. The same measure for `O=[N+]([O-])c1cccc2cn[nH]c12`: “inactive”; for `Nc1nc2ccc(Cl)cc2c2nc(-c3ccco3)nn12`: “inactive”; for `NC1CONC1=O` (stereo not given): “inactive”. In the case of `NOCC(=O)O`, the outcome was inactive. The same measure for `O=C(O)C1CN(CCCP(=O)(O)O)CCN1` (stereo not given): “inactive”; for `NCC(O)c1ccc(O)c(O)c1` (stereo not given): “inactive”.

For `CCCCCCCCCCC/C=C\C(C)(C)/C=C\CCCC(=O)O`, the outcome was inactive. `NC(=O)c1ccccc1`: the molecule was called inactive. In the case of `O=c1ccc2c(OCCCCc3ccccc3)c3ccoc3cc2o1`, the result was inactive. With `CNCCc1cnc(CCC(c2ccccc2)c2ccccc2)[nH]1`, the call was inactive. The same measure for `C[C@@]1(C2CCCC2)Cc2cc(OCC(=O)O)c(Cl)c(Cl)c2C1=O`: “inactive”; for `c1ccc(C(NCCNC(c2ccccc2)c2ccccc2)c2ccccc2)cc1`: “inactive”.

On to `N#Cc1cc2nc(O)c(O)nc2cc1[N+](=O)[O-]`, for which the result was inactive.

For the molecule `CC(=O)NCCc1c[nH]c2ccc(O)cc12`, the call was inactive. `c1ccc2c(c1)CCC[C@H]2Nc1nc2ccccc2[nH]1`: the molecule was classed as inactive.

For the molecule `O[Si](CCCN1CCCCC1)(c1ccc(F)cc1)C1CCCCC1` (stereo not given), the result was inactive. The same measure for `CC(=O)C(C)=O`: “inactive”; for `CN1CCN(c2nc3cc(C(F)(F)F)ccc3n3cccc23)CC1`: “inactive”. The same measure for `O=C(O)C1CCNCC1`: “inactive”; for `Nc1ccc(-c2ccc3ccccc3n2)cc1`: “inactive”; for `O=C(O)c1cc2cc(F)ccc2[nH]1`: “inactive”.

On to `Nc1ncnc2c1nc(Br)n2C1OC2COP(=O)(O)O[C@@H]2C1O` (stereo not given in full), for which the call was inactive.

For the molecule `CCN(CC)CCOC(=O)c1cc(Cl)c(N)cc1OC`, the outcome was inactive.

In the case of `CC[C@@H]1Cc2cc(O)ccc2C2=C1c1ccc(O)cc1C[C@H]2CC`, the call was inactive.

Regarding `NC(=O)CC[C@H](N)C(=O)O`, the molecule was called inactive. Regarding `COc1cc(CC(=O)O)ccc1O`, the molecule was classed as inactive.

`COC(=O)[C@H](NC(=O)c1cc(-c2ccccc2)nc2ccccc12)c1ccccc1`: the call was inactive. Next, `O=c1cc(-c2ccccc2F)[nH]c2cc3c(cc12)OCO3`: “inactive”. Turning to `O=c1[nH]c2cc(Cl)ccc2c(O)c1-c1ccc(Oc2ccccc2)cc1`, the molecule was called inactive. Next, `CC(O)C(O)[C@H]1CNc2nc(N)[nH]c(=O)c2N1` (stereo not given in full): “inactive”; `N#CC(C#N)=C(N)/C(C#N)=C/c1ccc(O)cc1`: “inactive”; `CSC(N)=NCCC[C@H](N)C(=O)O`: “inactive”. On to `NC(N)=N[C@@H](CCC(=O)O)C(=O)O`, for which the molecule was classed as inactive.

For the molecule `O=C(O)[C@H]1NCCC[C@H]1C(=O)O`, the molecule was classed as inactive. Consider `O=C(O)/C=C/c1ccc(O)c(O)c1`, for which the outcome was inactive. As for `NC(C(=O)N[C@@H]1C(=O)N2C(C(=O)O)=C(Cl)CS[C@H]12)c1ccccc1` (stereo not given in full), the molecule was called inactive.

In the case of `COc1cc(/C=C(\C#N)C(=O)Nc2nnc(C(F)(F)F)s2)ccc1OCc1ccc(C(F)(F)F)cc1C(F)(F)F`, the call was inactive. Next, `C=C1C[C@@]23CC[C@H]4[C@@](C)(CCC[C@@]4(C)C(=O)OC4OC(CO)C(O)C(O)C4O)[C@@H]2CC[C@]1(OC1OC(CO)C(O)C(O)C1OC1OC(CO)C(O)C(O)C1O)C3` (stereo not given in full): “inactive”. The same measure for `Nc1ncnc2c1ncn2C1CCCC1`: “inactive”.

The values are drawn from PubChem BioAssay (NCATS).
